Test results from the supplement of paper PMC10503962.

Tested on: Trichuris muris adult worms
Assay: mean motility score (Paragon pixel variance) of adult worms (arbitrary units); higher = more motile worms, i.e. less anthelmintic effect; extreme values may be limits of the assay
Conditions: 100 µM; 24 h
Outline: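 Each drug was tested with three worms in three wells, run over three separate occasions and vehicle and positive controls included. The worms were single adult Trichuris muris from infected NOD SCID mice, held for 24 h at 37°C and 5% CO2 in 100 μL RPMI-1640 with antibiotics and drug at 100 μM (1% v/v DMSO) in 96-well plates. Motility score was derived by Paragon pixel-variance analysis of films from an automated phenotyping platform and averaged over replicate wells.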

Q: With c1cnc(N2CCN(Cc3ccc4c(c3)OCO4)CC2)nc1 [piribedil] as the compound, how does the mean motility score read?
A: The mean motility score was 1950.

Q: How did the mean motility score turn out when C=C(c1ccc(C(=O)O)cc1)c1cc2c(cc1C)C(C)(C)CCC2(C)C [bexarotene] was run?
A: Its mean motility score is 750.

Q: How did the mean motility score turn out when COC1=CC(=O)C[C@@H](C)[C@]12Oc1c(Cl)c(OC)cc(OC)c1C2=O [griseofulvin] was run?
A: Its mean motility score is 1250.

Q: Which mean motility score does the source give for CC(C)N=c1cc2n(-c3ccc(Cl)cc3)c3ccccc3nc-2cc1Nc1ccc(Cl)cc1 [clofazimine] here?
A: Its mean motility score is 3290.

Q: How did the mean motility score turn out when OCCN1CCN(CCCN2c3ccccc3Sc3ccc(Cl)cc32)CC1 [perphenazine] was run?
A: Its mean motility score is 175.

Q: Which mean motility score does the source give for CCCN[C@H]1CCc2nc(N)sc2C1.Cl.Cl [pramipexole dihydrochloride] here?
A: The mean motility score was 3620.

Q: CCN(CC)CCNC(=O)c1c(C)[nH]c(/C=C2\C(=O)Nc3ccc(F)cc32)c1C [sunitinib] was tested. Which mean motility score did it give?
A: Its mean motility score is 531.

Q: How did the mean motility score turn out when Oc1nc2ccccc2n1C1CCN(CCCC(c2ccc(F)cc2)c2ccc(F)cc2)CC1 [pimozide] was run?
A: The mean motility score was 0.

Q: With CN(C)CCOC(=O)C(c1ccccc1)C1(O)CCCC1 (stereo not drawn) [cyclopentolate] as the compound, how does the mean motility score read?
A: The mean motility score was 2640.

Q: How did the mean motility score turn out when Cc1ccc(-c2ncc(Cl)cc2-c2ccc(S(C)(=O)=O)cc2)cn1 [etoricoxib] was run?
A: The mean motility score was 3660.

Q: COc1ccc2[nH]cc(CCNC(C)=O)c2c1 [melatonin] was tested. Which mean motility score did it give?
A: Its mean motility score is 4410.

Q: Which mean motility score does the source give for Cc1nnc(NS(=O)(=O)c2ccc(N)cc2)s1 [sulfamethizole] here?
A: Its mean motility score is 3570.

Q: C[C@@H](C(=O)O)c1ccc(-c2ccccc2)c(F)c1 [tarenflurbil] was tested. Which mean motility score did it give?
A: The mean motility score was 2130.

Q: Which mean motility score does the source give for CC(=O)Nc1cccc(-n2c(=O)n(C3CC3)c(=O)c3c(Nc4ccc(I)cc4F)n(C)c(=O)c(C)c32)c1 [trametinib] here?
A: The mean motility score was 2980.

Q: Which mean motility score does the source give for CN1CCC(=C2c3ccccc3CC(=O)c3sccc32)CC1 [ketotifen] here?
A: The mean motility score was 2220.

Q: With COC(=O)c1ccccc1O [methyl salicylate] as the compound, how does the mean motility score read?
A: Its mean motility score is 3260.

Q: For NCCc1ccc(O)c(O)c1 [dopamine], which mean motility score is on record?
A: Its mean motility score is 3440.

Q: CNC(=O)c1cc(Oc2ccc(NC(=O)Nc3ccc(Cl)c(C(F)(F)F)c3)cc2)ccn1 [sorafenib] was tested. Which mean motility score did it give?
A: The mean motility score was 781.

Q: CC1(C)NC(=O)N(c2ccc([N+](=O)[O-])c(C(F)(F)F)c2)C1=O [nilutamide] was tested. Which mean motility score did it give?
A: The mean motility score was 1900.

Q: With CCCCC/C=C\C/C=C\C/C=C\CCCCC(=O)O [gamolenic acid] as the compound, how does the mean motility score read?
A: Its mean motility score is 2970.

Q: How did the mean motility score turn out when N[C@@H](CO)C(=O)O [serine] was run?
A: The mean motility score was 2250.

Q: With Cc1ccccc1C(OCCN(C)C)c1ccccc1.Cl (stereo not drawn) [orphenadrine hydrochloride] as the compound, how does the mean motility score read?
A: Its mean motility score is 1810.

Q: C=C(CC)C(=O)c1ccc(OCC(=O)O)c(Cl)c1Cl [ethacrynic acid] was tested. Which mean motility score did it give?
A: Its mean motility score is 215.
